# Only a selection was taken, and the strongest signals are over-represented in it overall.
# B1: LngA (Escherichia coli) (protein)
# chain: MLSVYNRTQKFKAEARKKIAKYHELRKQRGMSLLEVIIVLGIIGTIAAGVVILAQRAFDSRAVTDLVTNTNTVRVRMKDAYQRDGKYPDFVDPLSLTANTIKTDTSGIPAAQLVQLGKITPDEVRNNISGDFIAIGGALTSNGAQVKKGFAIELNGLSQEQCRSILGQVGNNWEYVAIGTSASGSYAMTATGVDMSVAASTTVLRSLGNNGQTTLTADKILSTCTAQVNSITLGSR
# How the values were obtained:
# Experiment in all cases: glycan array binding signal (z-score within array); higher = stronger binding
# Details in all cases: glycan notation: IUPAC condensed, linker removed
# [1] = molecular target: Fuc(a1-2)Gal(b1-4)GlcNAc(b1-3)Gal(b1-4)GlcNAc(b1-2)Man(a1-3)[Fuc(a1-2)Gal(b1-4)GlcNAc(b1-3)Gal(b1-4)GlcNAc(b1-2)Man(a1-6)]Man(b1-4)GlcNAc(b1-4)GlcNAc
# Summary of the method: (§1)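 Negative Z-scores can be read as non-binding. The Z-score is calculated within each array and then averaged across arrays of one protein sequence at different concentrations or buffers and across linkers. Arrays, 3228 in all, were curated from the Consortium for Functional Glycomics database and kept only where the protein sequence was available.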
# [2] = molecular target: Fuc(a1-2)Gal(b1-4)[Fuc(a1-3)]GlcNAc(b1-3)Gal(b1-4)[Fuc(a1-3)]GlcNAc(b1-3)Gal(b1-4)[Fuc(a1-3)]GlcNAc
# Summary of the method: as §1
# [3] = molecular target: Fuc(a1-2)Gal(b1-4)[Fuc(a1-3)]GlcNAc(b1-3)GalNAc
# Summary of the method: as §1
# [4] = molecular target: Fuc(a1-2)Gal6S(b1-4)Glc6S
# Summary of the method: as §1
# [5] = molecular target: Fuc(a1-3)[Gal(b1-4)]GlcNAc(b1-6)GalNAc
# Summary of the method: as §1
# Gal(a1-2)Gal = molecular target: Gal(a1-2)Gal
# Summary of the method: as §1
# Gal(a1-3)Gal(b1-3)GlcNAc = molecular target: Gal(a1-3)Gal(b1-3)GlcNAc
# Summary of the method: as §1
# Gal(a1-3)Gal(b1-4)Glc = molecular target: Gal(a1-3)Gal(b1-4)Glc
# Summary of the method: as §1
# Gal(a1-4)GlcNAc = molecular target: Gal(a1-4)GlcNAc
# Summary of the method: as §1
# Gal(b1-2)Gal = molecular target: Gal(b1-2)Gal
# Summary of the method: as §1
# Gal(b1-3)Gal = molecular target: Gal(b1-3)Gal
# Summary of the method: as §1
# Gal(b1-3)GalNAc = molecular target: Gal(b1-3)GalNAc
# Summary of the method: as §1
# [6] = molecular target: Gal(b1-3)[Fuc(a1-4)]GlcNAc(b1-6)GalNAc
# Summary of the method: as §1
# [7] = molecular target: Gal(b1-4)GalNAc(b1-3)[Fuc(a1-2)]Gal(b1-4)GlcNAc
# Summary of the method: as §1
# [8] = molecular target: Gal(b1-4)GlcNAc(b1-3)Gal(b1-4)GlcNAc(b1-2)Man(a1-3)[Gal(b1-4)GlcNAc(b1-3)Gal(b1-4)GlcNAc(b1-2)Man(a1-6)]Man(b1-4)GlcNAc(b1-4)GlcNAc
# Summary of the method: as §1
# [9] = molecular target: Gal(b1-4)GlcNAc(b1-3)Gal(b1-4)GlcNAc(b1-2)Man(a1-3)[Gal(b1-4)GlcNAc(b1-3)Gal(b1-4)GlcNAc(b1-2)Man(a1-6)]Man(b1-4)GlcNAc(b1-4)[Fuc(a1-6)]GlcNAc
# Summary of the method: as §1
# [10] = molecular target: Gal(b1-4)GlcNAc(b1-3)Gal(b1-4)GlcNAc(b1-2)[Gal(b1-4)GlcNAc(b1-3)Gal(b1-4)GlcNAc(b1-6)]Man(a1-6)[Gal(b1-4)GlcNAc(b1-3)Gal(b1-4)GlcNAc(b1-2)Man(a1-3)]Man(b1-4)GlcNAc(b1-4)[Fuc(a1-6)]GlcNAc
# Summary of the method: as §1
# [11] = molecular target: Gal(b1-4)GlcNAc(b1-3)Gal(b1-4)GlcNAc(b1-3)Gal(b1-4)GlcNAc(b1-2)Man(a1-3)[Gal(b1-4)GlcNAc(b1-3)Gal(b1-4)GlcNAc(b1-3)Gal(b1-4)GlcNAc(b1-2)Man(a1-6)]Man(b1-4)GlcNAc(b1-4)GlcNAc
# Summary of the method: as §1
# [12] = molecular target: Gal(b1-4)GlcNAc(b1-3)[Gal(b1-4)GlcNAc(b1-6)]Gal(b1-4)GlcNAc
# Summary of the method: as §1
# [13] = molecular target: Gal(b1-4)GlcNAc(b1-3)[GlcNAc(b1-6)]Gal(b1-4)GlcNAc
# Summary of the method: as §1
# Gal(b1-4)GlcNAc6P = molecular target: Gal(b1-4)GlcNAc6P
# Summary of the method: as §1
# Gal(b1-6)Gal = molecular target: Gal(b1-6)Gal
# Summary of the method: as §1
# Gal3S(b1-3)GlcNAc = molecular target: Gal3S(b1-3)GlcNAc
# Summary of the method: as §1
# Gal3S(b1-4)Glc = molecular target: Gal3S(b1-4)Glc
# Summary of the method: as §1
# Gal3S6S(b1-4)GlcNAc6S = molecular target: Gal3S6S(b1-4)GlcNAc6S
# Summary of the method: as §1
# GalNAc(b1-3)Gal = molecular target: GalNAc(b1-3)Gal
# Summary of the method: as §1
# [14] = molecular target: GalNAc(b1-4)GlcNAc(b1-2)Man(a1-3)[GalNAc(b1-4)GlcNAc(b1-2)Man(a1-6)]Man(b1-4)GlcNAc(b1-4)GlcNAc
# Summary of the method: as §1
# GalNAc(b1-4)GlcNAc6S = molecular target: GalNAc(b1-4)GlcNAc6S
# Summary of the method: as §1
# Glc(a1-6)Glc(a1-6)Glc = molecular target: Glc(a1-6)Glc(a1-6)Glc
# Summary of the method: as §1
# GlcA(b1-6)Gal = molecular target: GlcA(b1-6)Gal
# Summary of the method: as §1
# [15] = molecular target: GlcNAc(a1-4)Gal(b1-4)GlcNAc(b1-3)Gal(b1-4)[Fuc(a1-3)]GlcNAc(b1-3)Gal(b1-4)[Fuc(a1-3)]GlcNAc
# Summary of the method: as §1
# [16] = molecular target: GlcNAc(b1-3)Gal(b1-3)GalNAc
# Summary of the method: as §1
# GlcNAc(b1-3)Gal(b1-4)Glc = molecular target: GlcNAc(b1-3)Gal(b1-4)Glc
# Summary of the method: as §1
# [17] = molecular target: GlcNAc(b1-3)Gal(b1-4)GlcNAc(b1-6)[Gal(b1-3)]GalNAc
# Summary of the method: as §1
# Kdn(a2-3)Gal(b1-3)GalNAc = molecular target: Kdn(a2-3)Gal(b1-3)GalNAc
# Summary of the method: as §1
# [18] = molecular target: Man(a1-2)Man(a1-2)Man(a1-3)Man
# Summary of the method: as §1
# [19] = molecular target: Man(a1-2)Man(a1-3)[Man(a1-2)Man(a1-6)]Man(a1-6)[Man(a1-2)Man(a1-2)Man(a1-3)]Man
# Summary of the method: as §1
# Man(a1-3)[Man(a1-6)]Man = molecular target: Man(a1-3)[Man(a1-6)]Man
# Summary of the method: as §1
# [20] = molecular target: Man(a1-3)[Man(a1-6)]Man(a1-6)[Man(a1-2)Man(a1-3)]Man(b1-4)GlcNAc(b1-4)GlcNAc
# Summary of the method: as §1
# Man(a1-6)Man = molecular target: Man(a1-6)Man
# Summary of the method: as §1
# [21] = molecular target: Neu5Ac(a2-3)Gal(b1-3)GalNAc(b1-3)Gal(a1-4)Gal(b1-4)Glc
# Summary of the method: as §1
# [22] = molecular target: Neu5Ac(a2-3)Gal(b1-4)GlcNAc(b1-2)Man
# Summary of the method: as §1
# [23] = molecular target: Neu5Ac(a2-3)Gal(b1-4)GlcNAc(b1-3)Gal
# Summary of the method: as §1
# [24] = molecular target: Neu5Ac(a2-3)Gal(b1-4)GlcNAc(b1-3)Gal(b1-4)GlcNAc(b1-3)Gal(b1-4)GlcNAc
# Summary of the method: as §1
# [25] = molecular target: Neu5Ac(a2-3)Gal(b1-4)GlcNAc(b1-3)Gal(b1-4)[Fuc(a1-3)]GlcNAc
# Summary of the method: as §1
# [26] = molecular target: Neu5Ac(a2-3)Gal(b1-4)GlcNAc(b1-6)[Neu5Ac(a2-3)Gal(b1-3)]GalNAc
# Summary of the method: as §1
# [27] = molecular target: Neu5Ac(a2-6)Gal(b1-3)GlcNAc(b1-3)[Gal(b1-4)GlcNAc(b1-6)]Gal(b1-4)Glc
# Summary of the method: as §1
# Neu5Ac(a2-6)Gal(b1-4)Glc = molecular target: Neu5Ac(a2-6)Gal(b1-4)Glc
# Summary of the method: as §1
# [28] = molecular target: Neu5Ac(a2-6)Gal(b1-4)GlcNAc(b1-2)Man(a1-3)[Gal(b1-4)GlcNAc(b1-2)Man(a1-6)]Man(b1-4)GlcNAc(b1-4)GlcNAc
# Summary of the method: as §1
# [29] = molecular target: Neu5Ac(a2-6)Gal(b1-4)GlcNAc(b1-2)Man(a1-3)[Man(a1-6)]Man(b1-4)GlcNAc(b1-4)GlcNAc
# Summary of the method: as §1
# [30] = molecular target: Neu5Ac(a2-6)Gal(b1-4)GlcNAc(b1-3)Gal(b1-4)GlcNAc(b1-3)GalNAc
# Summary of the method: as §1
# [31] = molecular target: Neu5Ac(a2-6)Gal(b1-4)GlcNAc(b1-6)GalNAc
# Summary of the method: as §1
# [32] = molecular target: Neu5Ac(a2-8)Neu5Ac(a2-8)Neu5Ac(a2-3)[Gal(b1-3)GalNAc(b1-4)]Gal(b1-4)Glc
# Summary of the method: as §1
# [33] = molecular target: Neu5Ac(a2-8)Neu5Gc(a2-3)Gal(b1-4)GlcNAc
# Summary of the method: as §1
# [34] = molecular target: Neu5Gc(a2-6)Gal(b1-4)GlcNAc
# Summary of the method: as §1
binder,measurement,setting,value
B1,glycan array binding signal (z-score),[1],-0.248
same,glycan array binding signal (z-score),[2],-0.414
same,glycan array binding signal (z-score),[3],0.215
same,glycan array binding signal (z-score),[4],0.398
same,glycan array binding signal (z-score),[5],-0.182
same,glycan array binding signal (z-score),Gal(a1-2)Gal,0.247
same,glycan array binding signal (z-score),Gal(a1-3)Gal(b1-3)GlcNAc,2.92
same,glycan array binding signal (z-score),Gal(a1-3)Gal(b1-4)Glc,-0.144
same,glycan array binding signal (z-score),Gal(a1-4)GlcNAc,-0.206
same,glycan array binding signal (z-score),Gal(b1-2)Gal,2.94
same,glycan array binding signal (z-score),Gal(b1-3)Gal,-0.316
same,glycan array binding signal (z-score),Gal(b1-3)GalNAc,-0.143
same,glycan array binding signal (z-score),[6],-0.438
same,glycan array binding signal (z-score),[7],-0.632
same,glycan array binding signal (z-score),[8],3.2
same,glycan array binding signal (z-score),[9],-0.289
same,glycan array binding signal (z-score),[10],4.27
same,glycan array binding signal (z-score),[11],3.43
same,glycan array binding signal (z-score),[12],-0.205
same,glycan array binding signal (z-score),[13],-0.507
same,glycan array binding signal (z-score),Gal(b1-4)GlcNAc6P,4.74
same,glycan array binding signal (z-score),Gal(b1-6)Gal,0.393
same,glycan array binding signal (z-score),Gal3S(b1-3)GlcNAc,-0.1
same,glycan array binding signal (z-score),Gal3S(b1-4)Glc,4.16
same,glycan array binding signal (z-score),Gal3S6S(b1-4)GlcNAc6S,2.24
same,glycan array binding signal (z-score),GalNAc(b1-3)Gal,0.532
same,glycan array binding signal (z-score),[14],-0.153
same,glycan array binding signal (z-score),GalNAc(b1-4)GlcNAc6S,-0.467
same,glycan array binding signal (z-score),Glc(a1-6)Glc(a1-6)Glc,0.075
same,glycan array binding signal (z-score),GlcA(b1-6)Gal,0.408
same,glycan array binding signal (z-score),[15],0.38
same,glycan array binding signal (z-score),[16],0.147
same,glycan array binding signal (z-score),GlcNAc(b1-3)Gal(b1-4)Glc,-0.256
same,glycan array binding signal (z-score),[17],-0.006
same,glycan array binding signal (z-score),Kdn(a2-3)Gal(b1-3)GalNAc,-0.202
same,glycan array binding signal (z-score),[18],-0.556
same,glycan array binding signal (z-score),[19],-0.506
same,glycan array binding signal (z-score),Man(a1-3)[Man(a1-6)]Man,-0.411
same,glycan array binding signal (z-score),[20],-0.239
same,glycan array binding signal (z-score),Man(a1-6)Man,3.82
same,glycan array binding signal (z-score),[21],-0.375
same,glycan array binding signal (z-score),[22],3.6
same,glycan array binding signal (z-score),[23],-0.531
same,glycan array binding signal (z-score),[24],-0.508
same,glycan array binding signal (z-score),[25],2.73
same,glycan array binding signal (z-score),[26],-0.439
same,glycan array binding signal (z-score),[27],-0.533
same,glycan array binding signal (z-score),Neu5Ac(a2-6)Gal(b1-4)Glc,-0.2
same,glycan array binding signal (z-score),[28],-0.321
same,glycan array binding signal (z-score),[29],-0.28
same,glycan array binding signal (z-score),[30],-0.361
same,glycan array binding signal (z-score),[31],2.77
same,glycan array binding signal (z-score),[32],-0.06
same,glycan array binding signal (z-score),[33],-0.319
same,glycan array binding signal (z-score),[34],-0.433
